Hit rate of the full screen: of about 150,000 compounds, about 540 (0.36%) showed an effect of 50% or more. Only a selection was taken, and strong results are over-represented in it overall.

The values below come from ChEMBL document CHEMBL4888484, “Replenishing the malaria drug discovery pipeline: Screening and hit evaluation of the MMV Hit Generation Library 1 (HGL1) against asexual blood stage Plasmodium falciparum ,using a nano luciferase reporter read-out” (2022).

The test system of the experiment is Plasmodium falciparum. The experiment can be described thus: Primary screen in NF54 nanoGlo assay, in single point, at 2uM, 72h; a lower Z score goes with more inhibition. The experiment is classed as functional, Erythrocyte. As to conditions: timepoint 72 hour.
One may read the % Inhibition as the change of the read-out against control, counted positive when it falls. Regarding `Cc1ccc(-n2cnc3c2CCN(C(=O)C(=O)Nc2c4c(nn2C)CCCC4)C3)cc1`, the “% Inhibition” value worked out at -13% and the Z score is recorded as 1.99.

In the case of `CCn1c(-c2cc(NC(=O)c3cc(C)cc(C)c3)[nH]n2)cc2ccc(OC)cc21`, the “% Inhibition” value is on record as 17% and the Z score is -1.96.

As for `CO[C@@H]1CO[C@H]2[C@@H]1OC[C@@H]2Nc1nccc(-c2ccc3c(c2)OCO3)n1`, the “% Inhibition” value is reported as -2% and the Z score is reported as 0.19.

As to `CC(C)c1nnc2c3ccccc3nc(N3CCN(C(=O)c4ccc(Cl)cc4)[C@@H](C)C3)n12`, the “% Inhibition” value is on record as -1% and the Z score worked out at 0.12.

`CNC(=O)[C@@H]1C[C@H](NCc2ccccc2F)CN1CC(c1ccccc1)c1ccccc1`: the “% Inhibition” value is recorded as 9% and the Z score came out at -1.28.

`C[C@@H](CN1CCOCC1)NC(=O)c1cccc2c1C(=O)OC2(C)C`: the “% Inhibition” value was determined as 2% and the Z score is on record as -0.36.

On to `CCOc1ccc(-c2cn(Cc3ccncc3)nn2)cc1Cl`, for which the “% Inhibition” value stood at -10% and the Z score is 2.05.

In the case of `O=C(Cn1cc2c(n1)CCCCCC2)NCCc1ccc(Cl)cc1`, the “% Inhibition” value was 6% and the Z score amounted to -0.96.

As for `COC(=O)c1ccccc1NC(=O)C[C@@H]1Nc2cccc3cccc(c23)NC1=O`, the “% Inhibition” value is listed as -5% and the Z score is reported as 0.52.

For `FC(F)(F)c1cccc(-c2cc(-c3csc(-c4ccccc4)n3)on2)c1`, the “% Inhibition” value is 1% and the Z score is given as -0.12.

As to `Cc1cc(C2CCC(C(=O)NCC3CC3)CN2C(=O)NC(C)C)ccc1F` (stereo unspecified), the “% Inhibition” value stood at 0% and the Z score is reported as 0.

Turning to `C[C@H](OC(=O)CNC(=O)OC(C)(C)C)C(=O)N1CCCCCC1`, the “% Inhibition” value was determined as -12% and the Z score is listed as 1.29.

Take `Cc1c(C(c2c(C)n(C)n(-c3ccccc3)c2=O)c2c[nH]c3ccccc23)c(=O)n(-c2ccccc2)n1C`: the “% Inhibition” value is on record as -6% and the Z score was 0.93.

As to `COc1ccc(C(=O)c2cnc3cc(Cl)ccc3c2-c2ccccc2)cc1`, the “% Inhibition” value turned out to be -12% and the Z score is reported as 1.39.

Take `CC(C)(Oc1cc2c(cc1-c1cncc(C3CC3)c1)CCO2)C(=O)O`: the “% Inhibition” value is on record as -1% and the Z score is 0.1.

On to `COc1cccc(C(=O)N2CCN(c3cccnc3)C(=O)C2)c1OC`, for which the “% Inhibition” value is given as 9% and the Z score was determined as -1.08.

In the case of `O=S(=O)(c1cccnc1)N1CC[C@H](Oc2ccncc2Cl)C1`, the “% Inhibition” value is given as -6% and the Z score is 1.14.

Take `Cc1ccc(C(N)=O)c(NCC2(N3CCN(C)CC3)CCCC2)n1`: the “% Inhibition” value was -17% and the Z score was 1.6.

On to `Cc1cccc(-n2c(=O)[nH]c3nc(N4CCCC4)ncc3c2=O)c1C`, for which the “% Inhibition” value was -4% and the Z score is on record as 0.62.

As for `COC(C)(C)CCC[C@H](C)CCNCC(C)(C)N1CCOCC1`, the “% Inhibition” value is 1% and the Z score came out at -0.18.

With `NC(=O)Cc1nc(CC(F)(F)F)n(C2CCCCC2)n1`, the “% Inhibition” value is 0% and the Z score stood at 0.02.

Regarding `CCOC1CC(NCc2c[nH]nc2-c2cccnc2)C12CCC2` (stereo unspecified), the “% Inhibition” value is listed as -10% and the Z score is listed as 1.18.

Take `CCc1nc2cc(N3CCC(C(=O)N[C@@H](C)CC)CC3)cnc2nc1CC`: the “% Inhibition” value is -9% and the Z score was determined as 1.42.

For the compound `COCC(O)CN1CCCC(C(C)C)CC1` (stereo unspecified), the “% Inhibition” value is -5% and the Z score amounted to 0.7.

Turning to `C[N+]12CCCCC1C(OC(=O)C1(c3ccccc3)CCCC1)CCC2` (stereo unspecified), the “% Inhibition” value is on record as 63% and the Z score is listed as -6.6.

`CCNc1nc(C)cc(Nc2ccc(NC(=O)c3cc(C)ccc3C)cc2)n1`: the “% Inhibition” value worked out at 97% and the Z score is reported as -9.09.

On to `C[N+]1(C/C=C/C(O)(c2ccccc2)c2ccccc2)CCCCC1`, for which the “% Inhibition” value is 12% and the Z score is -1.05.

On to `Cc1cccc(-c2noc(N3CCOCC3)c2CN(C(=O)CC(C)C)C2CC2)c1`, for which the “% Inhibition” value is reported as -12% and the Z score is on record as 1.29.

Turning to `COc1ccc(C(=O)C[n+]2cc(-c3ccc(OC)cc3)n3c2CCCC3)cc1`, the “% Inhibition” value is on record as 65% and the Z score is given as -8.89.

`Cc1cc(C)c(-c2ccc(C(=O)N(C)CCn3ccnc3C)cc2)cc1C`: the “% Inhibition” value is recorded as -5% and the Z score is 0.69.

In the case of `O=C(N[C@H]1CCN(c2cnccn2)C[C@@H]1O)c1ccc2c(c1)OCO2`, the “% Inhibition” value was 0% and the Z score is recorded as 0.01.

On to `O=c1[nH]c(=O)n(S(=O)(=O)c2ccccc2)cc1F`, for which the “% Inhibition” value is recorded as 90% and the Z score was -12.13.

As for `Cc1noc(C)c1CN1C[C@@H]2Oc3cc(F)ccc3C(=O)N(C)[C@@H]2C1`, the “% Inhibition” value turned out to be 91% and the Z score was -10.61.

With `CC1=CC(=[N+](CCO)CCO)C=C/C1=C(\c1ccc(N(CCO)CCO)cc1C)c1ccccc1Cl`, the “% Inhibition” value turned out to be 86% and the Z score is listed as -10.15.

For `CC1(C(=O)Nc2n[nH]c3cc(F)ccc23)CC2CCC1O2` (stereo unspecified), the “% Inhibition” value was -7% and the Z score was found to be 1.08.

Turning to `CN(c1ccc2c(c1)CCO2)S(C)(=O)=O`, the “% Inhibition” value is reported as 13% and the Z score stood at -1.53.

With `Cc1ccc(-c2cn[nH]c2[C@H]2CCCN(C(=O)C(C)(C)O)C2)cc1`, the “% Inhibition” value is reported as -14% and the Z score is reported as 2.64.

Consider `Cc1cccc2c1OCC[C@H]2NC(=O)Cn1cnc2c1CCNC21CCOCC1`, for which the “% Inhibition” value worked out at -5% and the Z score turned out to be 0.76.

Turning to `CN1CCN(C2(CNC(=O)Nc3ccccc3C(F)(F)F)CCCC2)CC1`, the “% Inhibition” value is -2% and the Z score came out at 0.33.

Consider `CN1CCN(c2cc(N3CCN(C(=O)Cc4ccccc4)CC3)ncn2)CC1`, for which the “% Inhibition” value was -10% and the Z score is recorded as 0.91.

Turning to `CCn1c(N2CCC[C@H](C(=O)NCc3cccc(Cl)c3)C2)cc(=O)n(C)c1=O`, the “% Inhibition” value is given as -20% and the Z score is 3.09.

Consider `Cn1cccc1CNc1nnc([C@@H]2CCCO2)o1`, for which the “% Inhibition” value was -5% and the Z score is 0.81.

In the case of `CN(Cc1cnc2ccccc2c1)c1cnn(C)c1`, the “% Inhibition” value was 1% and the Z score was found to be -0.16.

As to `Cc1ccn2c(C(=O)NCc3cc(F)ccc3C)nnc2n1`, the “% Inhibition” value worked out at -17% and the Z score is 3.23.

Take `Nc1nnnn1CC(=O)N[C@H]1CC(=O)Nc2ccccc21`: the “% Inhibition” value was determined as 10% and the Z score is recorded as -1.71.

On to `COc1ccc(-c2nc3ccc(C(=O)NC4CCCC(C)C4C)cc3nc2-c2ccc(OC)c(OC)c2)cc1OC` (stereo unspecified), for which the “% Inhibition” value is on record as 24% and the Z score was determined as -2.87.

Regarding `COc1ccc(NC(=O)[C@H](NC(=O)Cc2c[nH]c3ccccc23)c2ccc(C)cc2)cc1`, the “% Inhibition” value is -9% and the Z score worked out at 1.46.

In the case of `Cc1ncsc1C(=O)N1CCC2(CCCCC2)C1`, the “% Inhibition” value is recorded as 37% and the Z score came out at -5.42.

With `COc1ccc(-c2nn3c(N4CCN(CC=Cc5ccccc5)CC4)cc(C)nc3c2C)cc1OC`, the “% Inhibition” value was determined as 72% and the Z score is -3.65.

Take `OCc1cc(CO)c(O)c(CCc2ccccc2)n1`: the “% Inhibition” value is on record as -7% and the Z score amounted to 1.32.

For the compound `Cc1ccccc1N1CCN(C(=O)CC[C@@H]2CN(Cc3ccccn3)CC[C@@H]2N2CCOCC2)CC1`, the “% Inhibition” value is given as 2% and the Z score stood at -0.27.

Take `COC(=O)c1cc(OC)ccc1-c1cccc(C(=O)N2CCNC[C@@H]2C)c1`: the “% Inhibition” value was -17% and the Z score worked out at 1.67.

On to `O=C(Cn1cnc(-c2nc(-c3ccccc3)cs2)c1)Nc1ccc(F)cc1`, for which the “% Inhibition” value was found to be -8% and the Z score is 0.99.
